The results in this text go back to ChEMBL document CHEMBL3433997, “St. Jude Leishmania screening dataset” (2016).

The test concerns the target Glucose transporter (Leishmania mexicana) (UniProt O61059). The test is described as follows: ST_JUDE_LEISH: Cytotoxicity at 2uM final concentration against transgenic Leishmania Mexicana promastigotes LmGT2 that are glucose transport deficient and complemented with the L. Mexicana glucose transporter 2. Activity is measured by DNA content using SYBR green in vitro. It counts as functional.
The inhibition is the relative decrease from the control value, in per cent. As to `CC(O)C1CCCCN1C(=O)c1cccc(-c2ccc(-c3nc4cc(F)ccc4[nH]3)cc2)c1` (stereo not given), the inhibition is 4.37%.
As for `NC1CCCN(Cc2ccc(-c3ccc(-c4nc5cc(F)ccc5[nH]4)s3)cc2)C1` (stereo not given), the inhibition turned out to be 3.45%.
For `Cc1ccccc1-c1nc2c(CN3CCC(O)(c4ccccc4)CC3)c(O)ccc2[nH]1`, the inhibition came out at 8.8%.
The figure for `Cc1[nH]c2ccc(-c3ccccc3)cc2c(=O)c1Br` is -0.5%; for `CCCOc1ccc(NC(=O)c2cccs2)cc1Cl` it is 9.7%.
The figure for `O=C(Nc1ccc(-c2nc3ccccc3[nH]2)cc1)C1CCCN(C2CCC2)C1` (stereo not given) is 8.04%; for `CC(=O)c1ccc2cc(C(=O)NC3CCC(CCN4CCc5ccc(-c6noc(C)n6)cc5CC4)CC3)[nH]c2c1` (stereo not given) it is -2.09%; for `Cc1nc(C)c(-c2ccc(Oc3cc(Cl)cc(Cl)c3)cc2)c(O)c1Br` it is -1.58%.
For `O=C(/C=C/c1cccc2ccccc12)NCCCCCN1CCC(c2c[nH]c3ccccc23)CC1`, the inhibition is 2.9%.
For the molecule `N#Cc1cccc(CN2CCCN(c3ccc(NC(=O)c4cccs4)cc3)CC2)c1`, the inhibition turned out to be 4.34%.
Take `CC(C)(C)C/C=C\c1ccc(C(=O)NCC2CC2)cc1`: the inhibition was 3.76%.
`Cc1ccc(Cn2nc(Cl)c(N3CCNCC3)cc2=O)cc1NC(=O)Nc1ccc(-c2ccccc2)cc1`: the inhibition is 6.75%.
As for `CC(=O)Nc1cc(C(=O)Nc2cccc(-c3csc(-c4nc5ccccc5[nH]4)c3)c2)ccc1C`, the inhibition was 9.18%.
For the molecule `CCC(CC)(Cc1ccccc1)NC(=O)[C@H](CC(C)C)Nc1ccc(C#N)c2ccccc12`, the inhibition amounted to 10.7%.
Turning to `Nc1c2c(nc3ccc(C(=O)Nc4ccc(Br)cc4)cc13)CCCC2`, the inhibition was found to be 2.67%.
The figure for `CON(C)C(=O)[C@@H](CCCCNC(=O)OCc1ccccc1)NC(=O)OC(C)(C)C` is -1.83%; for `N#Cc1ccccc1Sc1ccccc1C(=O)Nc1ccc2ccccc2n1` it is 7.12%; for `CC(C(=O)N1CCCC1)N1CCN(S(=O)(=O)c2ccc(C(C)(C)C)cc2)CC1` (stereo not given) it is 4.07%.
Consider `CN(C)CC(=O)Nc1cccc(Nc2nccc(NCC(O)c3ccccc3)n2)c1` (stereo not given), for which the inhibition was -0.94%.
Turning to `COC(=O)c1cccc(CNCc2cccc(-c3ccc(-c4nc5ccccc5[nH]4)s3)c2)c1`, the inhibition is 1.96%.
Regarding `CCNc1cc(C(=O)N[C@@H](Cc2ccccc2)[C@H](O)CNCC(C)C)cc(N2CCCC2=O)c1`, the inhibition is -1.69%.
The figure for `CCn1c(-c2nonc2N)nc2c(-c3cccc(NC(=O)Nc4ccc5c(c4)CCC5)c3)ncc(OCCCN)c21` is 2.89%.
In the case of `Cc1ccccc1C1CCN(C2CCC(NC(=O)/C=C/c3cccc(Cl)c3)CC2)CC1` (stereo not given), the inhibition was -3.2%.
For the molecule `CCOc1ccc(C2CCN(CCCCNC(=O)c3ccc(NC(=O)c4ccc(Cl)cc4)cc3)CC2)c(CC)c1`, the inhibition was -0.33%.
The figure for `Cc1c(CNCCCNc2nc3ccncc3[nH]2)sc(Br)c1Br` is 4.11%; for `CCCCCCN1CCN(Cc2cccc(NC(=O)c3cccc(OCC)c3)c2)CC1` it is 13.1%.
With `Oc1ccc(-c2nc(-c3ccc4oc5ccc(-c6[nH]c(-c7ccc(O)cc7)nc6-c6ccccc6)cc5c4c3)c(-c3ccccc3)[nH]2)cc1`, the inhibition was -0.47%.
`CC(C)COc1ccc(C(O)C(CN2CCCCC2)c2ccccc2)cc1` (stereo not given): the inhibition was 3.27%.
Turning to `COc1ccc(-n2ccnc2SCC(=O)Nc2cccc(C(F)(F)F)c2)c(OC)c1`, the inhibition was -0.9%.
On to `CN(C)CCNCc1ccc(-c2ccc(-c3nc4cc(F)ccc4[nH]3)cc2)cc1`, for which the inhibition is 5.4%.
Take `COc1cccc(CNC[C@@H](O)[C@H](Cc2ccccc2)NC(=O)c2cc(NC(C)C)cc(N3CCCCS3(=O)=O)c2)c1`: the inhibition was determined as 0.68%.
Consider `O=C(Nc1ccc(C(=O)Oc2cccc3ccccc23)cc1)N[C@@H](Cc1ccc(O)cc1)C(=O)NC1CCN(Cc2ccc(O)cc2)C1` (stereo not given in full), for which the inhibition stood at 17.4%.
For the molecule `CN1CCN(CCCN(Cc2cccc(-c3ccc(CNC4CCCC4)cc3)c2)C(=O)CCC2CCCC2)CC1`, the inhibition amounted to 3.62%.
Turning to `O=C(Nc1cccc(-c2nn3ccccc3c2-c2ccnc(Nc3ccc(-c4cc[nH]n4)cc3)n2)c1)c1c(F)cccc1F`, the inhibition worked out at 1.44%.
For the molecule `Cc1ccc2nc(C)cc(NC(=O)Nc3ccc(N(C)C)cc3)c2c1`, the inhibition was found to be 7.68%.
Regarding `O=C(Nc1cccc(CN2CCN(C(=O)c3cccc(F)c3)CC2)c1)c1ccco1`, the inhibition stood at 0.61%.
Take `Cc1nnc(-c2ccc3ccccc3c2)c2cn(-c3cccc([N+](=O)[O-])c3)nc12`: the inhibition was 3.91%.
The figure for `NS(=O)(=O)NCCCN1CCN(c2ccccc2)CC1` is 1.5%.
Regarding `O=C(O)CCc1ccc(-c2c[nH]c3ncc(-c4ccc5ncccc5c4)cc23)cc1`, the inhibition was determined as 5.55%.
Regarding `COc1ccc(OC)c(NC(=O)C2c3ccccc3C(=O)N(CC(C)C)C2c2cccs2)c1` (stereo not given), the inhibition was -0.44%.
